The record followed here is PubChem BioAssay (Tox21).

Each structure is given as a SMILES string. “And” between values parts separate entries of the source, which are not always exact repeats. Equal values may be shown once. Results filed as inconclusive are left out. A call without a number means that no potency is given here. Some compounds were tested as several samples or in several runs, with calls that do not always agree. The source made the active and inactive calls. Calls follow the shape of the dose curve; as a rule, active = well fitted cell-killing curve with a large enough effect in the repeat runs; inconclusive = weak or mixed curves; inactive = flat fitted curve, though single readings scatter.
Potency is read from the fitted curve at half-maximal effect.

The nature of this experiment: qHTS RealTime-Glo MT Cell Viability Assay in HepG2 cells - 32 hour (AID 1224877). Also: nearly all actives have a fitted effect of over 55% in size. The settings on record: RealTime-Glo luminescence; series mostly up to 76.8 µM; activity change, negative = cytotoxic: at the top concentration. The source says: U.S. Tox21 Program National Center for Advancing Translational Sciences [NCATS] NIH Chemical Genomics Center [NCGC] U.S. Environmental Protection Agency [EPA] National Institutes of Environmental Health Sciences [NIEHS] National Toxicology Program [NTP] U.S. Food and Drug Administration [FDA] Tox21 Assay Overview: Measure of cell viability is critical in the cell-base assay. Analysis of cell viability is necessary for the characterization of cell responses to cytotoxic drugs and environmental stress. A RealTime-Glo MT Cell Viability Assay to monitor cell viability in real time of continues cell culture during 40 hours of compound treatment was used to screen Tox21 10K library compounds in HepG2 cells. The RealTime-Glo MT Cell Viability Assay is a nonlytic, homogeneous, bioluminescent method to measure cell viability in real time using a simple, plate-based method. The assay involves adding NanoLuc luciferase and a cell-permeant prosubstrate to cells in culture. Viable cells reduce the proprietary prosubstrate to generate a substrate for NanoLuc luciferase. This substrate diffuses from cells into the surrounding culture medium, where it is rapidly used by the NanoLuc Enzyme to produce a luminescent signal. The signal correlates with the number of viable cells, making the assay well suited for cytotoxicity studies.
Tox21 Assay Protocol Summary: The mixture of HepG2 cell suspension and reagents were dispensed at 600cells/6 ul/well in 1536-well tissue culture treated black solid bottom plates using a Multidrop dispenser. After the assay plates were incubated at a 37 C/5% CO2 incubator for 5 hours, 23 nL of compounds dissolved in DMSO, positive and negative controls was transferred to the assay plate by a pintool work station. The plates were incubated at 37 C for 40 hours. The luminescence intensity were measured at 0h, 8h, 16h, 24h, 32h and 40h time points using ViewLux plate reader during compound treatment.
(Quantitative high-throughput screening tests each substance at several concentrations.)
For the compound `CC(=O)O[C@]1(C(C)=O)CC[C@H]2[C@@H]3C=C(C)C4=CC(=O)CC[C@]4(C)[C@H]3CC[C@@]21C`, the “activity change, negative = cytotoxic” value is -16% [at 35.3 µM] (inactive).

Consider `CC(C)[N+](C)(CCOC(=O)C1c2ccccc2Oc2ccccc21)C(C)C`, for which the Potency entry is “inactive”.

Take `CNC[C@H](O)c1ccc(O)c(O)c1`: the Potency entry was “inactive”.

As to `Clc1ccc(Sc2cc(Cl)c(Cl)cc2Cl)cc1`, the Potency result was “inactive”.

For the compound `IC(I)I`, the Potency is 24.5 µM (active) and 17.4 µM (active).

On to `[Na+]`, for which the Potency entry was “inactive and 49 µM (active)”.

For the compound `O=C1OC2(c3ccccc31)c1cc(I)c(O)c(I)c1Oc1c2cc(I)c(O)c1I`, the Potency is 39 µM (active) and 24.8 µM (active) and 29.8 µM (active).

For the compound `CCCOCCO`, the Potency result was “inactive”.

On to `C=CC(C)(O)CCC=C(C)C` (stereo not given), for which the Potency entry was “inactive”.

On to `CCCCCCCC/C=C\CCCCCCCC(=O)O`, for which the Potency entry was “inactive”.

Take `Cc1ccc(C(C)(C)C)cc1`: the Potency result was “inactive”.

With `CC1(C)OC(=O)NC1=O`, the Potency result was “inactive”.

With `c1ccc2c(c1)ccc1ncccc12`, the Potency result is “inactive”.

As for `CC(C)(C)c1cccc(C(C)(C)C)c1O`, the Potency entry was “inactive”.

Regarding `O=Cc1ccccc1C=O`, the “activity change, negative = cytotoxic” value was 3.08% [at 35.3 µM] (inactive).

As for `C=CCCCCCCCCCC`, the Potency result is “inactive”.

With `[O-]/[N+](=N\O)c1ccccc1`, the Potency entry is “inactive”.

Turning to `C[N+](C)(C)CCO`, the Potency result was “inactive”.

`CCC/C=C/C=O`: the Potency entry was “inactive”.

On to `O=C1CCc2ccccc2O1`, for which the Potency entry was “inactive”.

In the case of `CCCCCCOCCOCCO`, the Potency entry is “inactive”.

In the case of `CC(=O)OC(C)C`, the Potency entry was “inactive”.

For `C[C@]12C=CC(=O)C=C1CC[C@H]1[C@@H]3C[C@@H](O)[C@](O)(C(=O)CO)[C@@]3(C)C[C@H](O)[C@@]12F`, the Potency result is “inactive”.

For `ClC/C=C/CCl`, the Potency result is “inactive”.

On to `OC[C@H]1O[C@@H]2O[C@H]3[C@H](O)[C@@H](O)[C@@H](O[C@H]4[C@H](O)[C@@H](O)[C@@H](O[C@H]5[C@H](O)[C@@H](O)[C@@H](O[C@H]6[C@H](O)[C@@H](O)[C@@H](O[C@H]7[C@H](O)[C@@H](O)[C@@H](O[C@H]1[C@H](O)[C@H]2O)O[C@@H]7CO)O[C@@H]6CO)O[C@@H]5CO)O[C@@H]4CO)O[C@@H]3CO`, for which the Potency entry was “inactive”.

For `CCC(Cc1c(I)cc(I)c(N)c1I)C(=O)O` (stereo not given), the Potency result was “inactive”.

As for `O=C(CCCN1CCC(O)(c2ccc(Cl)cc2)CC1)c1ccc(F)cc1`, the Potency is 49 µM (active) and inactive.

Consider `Nc1ccc(N)c(Cl)c1`, for which the “activity change, negative = cytotoxic” value was -0.435% (inactive).

For the compound `NCCN`, the Potency entry is “inactive and 21.9 µM (active)”.

Consider `C=CN1CCCC1=O`, for which the Potency result is “inactive”.

Regarding `C=CC(=O)OCCCC`, the Potency entry is “inactive”.

With `C[C@]12CC[C@@H]3c4ccc(O)cc4CC[C@H]3[C@@H]1CC[C@H]2O`, the Potency result is “inactive”.

On to `Oc1ccc(C(c2ccc(O)cc2)C(Cl)(Cl)Cl)cc1`, for which the “activity change, negative = cytotoxic” value is -2.88% (inactive).

With `NC[C@H](O)c1ccc(O)c(O)c1`, the Potency result is “inactive”.

On to `COc1ccc(-c2coc3cc(O)cc(O)c3c2=O)cc1`, for which the “activity change, negative = cytotoxic” value was -13.5% (inactive).

With `CCc1cccc2c3c([nH]c12)C(CC)(CC(=O)O)OCC3` (stereo not given), the Potency entry was “inactive”.

As for `O=C(O)c1cc(=O)[nH]c(=O)[nH]1`, the Potency entry is “inactive”.

For the compound `C=C[C@H]1CN2CC[C@H]1C[C@@H]2[C@@H](O)c1ccnc2ccc(OC)cc12`, the Potency result was “inactive”.

As for `COc1ccc2nc(N)sc2c1`, the Potency entry is “inactive”.

As to `CC(=O)[C@H]1CC[C@H]2[C@@H]3CC=C4C[C@@H](O)CC[C@]4(C)[C@H]3CC[C@]12C`, the Potency result is “inactive”.
